Data on eight compounds can be found in PubChem BioAssay (NCI).

The panel holds about 83,000 compounds, 20% with a hit somewhere; the sample as a whole holds those more often.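 Compound tested at a single concentration for 48 hours in 96-well plates; a percent growth value below 10 was scored as active.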 Values without a mark were called inactive. The source made the active and inactive calls.

Test systems include SR leukemia; RPMI-8226 leukemia; OVCAR-8 ovarian; OVCAR-5 ovarian; OVCAR-4 ovarian; SK-OV-3 ovarian; IGROV1 ovarian; OVCAR-3 ovarian; HS 578T breast; NCI/ADR-RES ovarian; T-47D breast; BT-549 breast; MDA-MB-435 melanoma; SW-620 colon; MCF7 breast; HCT-116 colon; HCC-2998 colon; KM12 colon; MDA-MB-468 breast.
What all share (assay): NCI-60 one-dose screen, 48 h (100 = growth as untreated, 0 = no growth, -100 = all killed)
Common to all, as to settings: 10 µM

As to `Cc1ccc(C(=O)N/C(=C2/OCCN2C)[P+](c2ccccc2)(c2ccccc2)c2ccccc2)cc1`, the growth with SR leukemia is 79.5%; in the assay on RPMI-8226 leukemia it was 25.6%; in the assay on OVCAR-8 ovarian, 80.5%; in the assay with OVCAR-5 ovarian, 96.3%; with OVCAR-4 ovarian, 69.8%; in the assay on SK-OV-3 ovarian it was 104%. The growth with IGROV1 ovarian is 69.9%; in the assay with OVCAR-3 ovarian, 54.5%; in the assay with HS 578T breast, 79.6%; in the assay with NCI/ADR-RES ovarian, 101%; in the assay with T-47D breast, 55.3%; in the assay with BT-549 breast, 86.8%. Further, the growth was 54.4% in the assay with MDA-MB-435 melanoma; 84.1% in the assay on SW-620 colon; 56.4% with MCF7 breast; 57.9% with HCT-116 colon; 75.1% with HCC-2998 colon; 55.4% in the assay with KM12 colon. For the same compound, in the assay with MDA-MB-468 breast, the growth is -13.3% (active).
Consider `NS(=O)(=O)c1ccc(N=Nc2c(O)n(CC(=O)Nc3ccccc3Br)c3ccccc23)cc1`, for which the growth in the assay on SR leukemia was 41.3%; in the assay on RPMI-8226 leukemia, 37.3%; in the assay on OVCAR-8 ovarian it was 18.6%; with OVCAR-5 ovarian, 70.2%; in the assay on OVCAR-4 ovarian it was 69.4%; with SK-OV-3 ovarian, 41.5%. The growth in the assay with IGROV1 ovarian was 26.4%; in the assay with OVCAR-3 ovarian, 45.7%; with HS 578T breast, 45.7%; in the assay with NCI/ADR-RES ovarian, 43.6%; with T-47D breast it was 38.1%; with BT-549 breast it was 0.165% (active). Also, the growth in the assay with MDA-MB-435 melanoma was 50.6%; in the assay on SW-620 colon, 44.4%; in the assay on MCF7 breast, 10.7%; with HCT-116 colon, 21.4%; in the assay with HCC-2998 colon it was 39.5%; in the assay with KM12 colon it was 36.7%. Also, the growth in the assay with MDA-MB-468 breast is 35.8%.
In the case of `CC(=O)Nc1ccc(-c2cn(-c3cccc(C(=O)Nc4cc(CN5CCOCC5)cc(C(F)(F)F)c4)c3)nn2)cn1`, the growth is 0.486% (active) in the assay with SR leukemia; 2.68% (active) with RPMI-8226 leukemia; -37% (active) in the assay on OVCAR-8 ovarian; -95% (active) in the assay with OVCAR-5 ovarian; -82.6% (active) in the assay on OVCAR-4 ovarian; -67.6% (active) with SK-OV-3 ovarian. The growth in the assay with IGROV1 ovarian is -84.6% (active); in the assay on OVCAR-3 ovarian, -54.5% (active); in the assay on HS 578T breast, -46.2% (active); in the assay with NCI/ADR-RES ovarian it was 67.9%; in the assay on T-47D breast, -71.5% (active); with BT-549 breast, -82.1% (active). The growth in the assay with MDA-MB-435 melanoma was -89.1% (active); in the assay on SW-620 colon it was -72.6% (active); in the assay with MCF7 breast it was -84% (active); in the assay on HCT-116 colon, -56.1% (active); with HCC-2998 colon, -95.6% (active); with KM12 colon, -42.7% (active). Further, the growth in the assay on MDA-MB-468 breast was -92.1% (active).
In the case of `O=C(CN1CCN(c2ncnc3c2cnn3-c2ccccc2)CC1)Nc1nncs1`, the growth is -28.9% (active) in the assay on SR leukemia; -16.6% (active) in the assay on RPMI-8226 leukemia; -21.4% (active) in the assay with OVCAR-8 ovarian; -4.09% (active) with OVCAR-5 ovarian; 13.6% in the assay on OVCAR-4 ovarian; 28.1% with SK-OV-3 ovarian. Moreover, the growth in the assay with IGROV1 ovarian was -41.8% (active); in the assay with OVCAR-3 ovarian it was -55.6% (active); in the assay with HS 578T breast, 3.92% (active); with NCI/ADR-RES ovarian it was -32.6% (active); in the assay on T-47D breast, 27.9%; with BT-549 breast it was -85.9% (active). Also, the growth in the assay on MDA-MB-435 melanoma was 7.14% (active); with SW-620 colon, -23.9% (active); with MCF7 breast it was 16.1%; with HCT-116 colon, 8.23% (active); with HCC-2998 colon it was 59.7%; with KM12 colon, 4.55% (active). For the same compound, the growth in the assay on MDA-MB-468 breast was -39.8% (active).
For the compound `O=c1cc(-c2ccccc2)oc2cc(OCCCNCc3ccccc3)cc(O)c12`, the growth was -24.8% (active) with SR leukemia; -26.8% (active) with RPMI-8226 leukemia; -90.5% (active) in the assay with OVCAR-8 ovarian; 75.5% in the assay on OVCAR-5 ovarian; -16.2% (active) in the assay on OVCAR-4 ovarian; 30.1% in the assay with SK-OV-3 ovarian. The growth was 9.54% (active) in the assay on IGROV1 ovarian; 16.2% in the assay on OVCAR-3 ovarian; -4.99% (active) in the assay on HS 578T breast; -77.9% (active) in the assay on NCI/ADR-RES ovarian; -64.7% (active) in the assay with T-47D breast; 46.8% in the assay with BT-549 breast. The growth in the assay on MDA-MB-435 melanoma was -44.2% (active); with SW-620 colon it was -13.8% (active); in the assay on MCF7 breast it was -30% (active); in the assay on HCT-116 colon, -68.7% (active); in the assay on HCC-2998 colon, -95.8% (active); with KM12 colon, -38.3% (active). For the same compound, the growth in the assay on MDA-MB-468 breast is -59.5% (active).
For the compound `Nc1nc(Nc2ccc(Cl)cc2)n(Cc2cccc(Br)c2)n1`, the growth was 10.4% in the assay with SR leukemia; 2.44% (active) with RPMI-8226 leukemia; 2.52% (active) in the assay on OVCAR-8 ovarian; -24.5% (active) in the assay with OVCAR-5 ovarian; 9.75% (active) in the assay on OVCAR-4 ovarian; -2.59% (active) in the assay on SK-OV-3 ovarian. Besides, the growth in the assay with IGROV1 ovarian was -5.03% (active); with OVCAR-3 ovarian, -35.3% (active); with HS 578T breast, -25.9% (active); with NCI/ADR-RES ovarian, -25% (active); with T-47D breast, 15.1%; in the assay on BT-549 breast, -51.4% (active). For the same compound, the growth in the assay on MDA-MB-435 melanoma was -64.9% (active); in the assay on SW-620 colon, -16.5% (active); with MCF7 breast, -31.6% (active); in the assay with HCT-116 colon, -57.7% (active); in the assay with HCC-2998 colon, -71.6% (active); in the assay with KM12 colon it was -0.172% (active). Moreover, the growth in the assay on MDA-MB-468 breast was -46.5% (active).
Take `O=C(CSc1nnc(-c2c[nH]c3ccccc23)n1-c1ccccc1)Nc1ccc(C(=O)/C=C/c2ccc(Br)cc2)cc1`: the growth in the assay on SR leukemia was 72.3%; with RPMI-8226 leukemia, 7.63% (active); with OVCAR-8 ovarian, 95.6%; with OVCAR-5 ovarian, 93.3%; in the assay with OVCAR-4 ovarian it was 91.2%; with SK-OV-3 ovarian, 88.3%. The growth in the assay on IGROV1 ovarian is 80.5%; in the assay on OVCAR-3 ovarian, 81%; with HS 578T breast, 82.2%; with NCI/ADR-RES ovarian, 94.9%; with T-47D breast it was 57.9%; in the assay with BT-549 breast it was 87.4%. Moreover, the growth is 85.8% with MDA-MB-435 melanoma; 97.6% in the assay with SW-620 colon; 25.3% in the assay with MCF7 breast; -32.4% (active) in the assay with HCT-116 colon; 94.4% in the assay on HCC-2998 colon; 72% with KM12 colon. For the same compound, in the assay with MDA-MB-468 breast, the growth is 71.1%.
`CCCSc1nc(NC2CC2)c(C#N)c(-c2ccc(OC)cc2)n1`: the growth with SR leukemia was 98.4%; in the assay on RPMI-8226 leukemia, 96.6%; in the assay with OVCAR-8 ovarian, 69.2%; in the assay on OVCAR-5 ovarian, 105%; in the assay on OVCAR-4 ovarian, 84.5%; in the assay on SK-OV-3 ovarian it was 115%. Also, the growth is 108% in the assay with IGROV1 ovarian; 93.5% in the assay on OVCAR-3 ovarian; 105% in the assay on HS 578T breast; 68.7% in the assay on NCI/ADR-RES ovarian; 88.8% in the assay with T-47D breast; 88.1% in the assay with BT-549 breast. Also, the growth in the assay with MDA-MB-435 melanoma is 106%; in the assay with SW-620 colon, 105%; with MCF7 breast, 103%; in the assay with HCT-116 colon, 74.1%; in the assay with HCC-2998 colon, 115%; in the assay on KM12 colon, 107%. Besides, the growth in the assay with MDA-MB-468 breast is 139%.
